Publication PMC7819943, “Rice protein-binding microarrays: a tool to detect cis-acting elements near promoter regions in rice”
The full ranking holds about 68,000 sequences; the median of “fluorescence intensity (a.u.)” is about 9,100, and the highest 2% start at about 16,000. Shown is part of a subset that was picked to be rich in the highest values.

The sequences below were run against OsWRKY34 (Oryza sativa, UniProt Q0JBA9 1-250) (assay: protein-binding microarray (RPBM); PBS, 2% BSA, 51.3 ng/ul salmon testes DNA, 50 uM zinc acetate, 200 nM TF, 25 C, 1 h; high values mean tight binding). Details: protein: recombinant; tags: N-terminal polyhistidine and DsRed monomer fusion (pET32a); label: CyDye5-dUTP incorporated in the synthesized complementary strand; 3' TTTTT single-stranded linker to array surface; dsDNA, one strand shown.
Method in brief: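 For the binding signal, per-feature fluorescence intensity was read in arbitrary units on an Axon 4000B scanner. Before scanning, a 2% BSA-blocked custom Agilent array made double-stranded with Cy5-dUTP was washed after 1 h at 25 °C with 200 nM protein and 50 µM zinc acetate. The proteins were Ni–NTA-purified transcription factors with N-terminal polyhistidine and DsRed fusions, expressed in E. coli BL21-CodonPlus.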

Chain of OsWRKY34 (Q0JBA9 entry or part of it): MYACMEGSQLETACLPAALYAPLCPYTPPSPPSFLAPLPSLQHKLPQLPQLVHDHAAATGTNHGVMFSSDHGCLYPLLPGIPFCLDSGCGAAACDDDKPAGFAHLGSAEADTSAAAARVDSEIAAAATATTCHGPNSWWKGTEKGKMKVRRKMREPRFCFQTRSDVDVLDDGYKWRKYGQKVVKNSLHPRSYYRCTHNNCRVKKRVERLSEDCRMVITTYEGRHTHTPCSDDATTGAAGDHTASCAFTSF

Sequence	binding signal
TTACTACTGCATTATCAAGTGTATCTTGCCATGTACTTCCCGGAGTCACCTAGTGCAG	12100 fluorescence intensity (a.u.)
TAATGGAAGTGGTTTACGTCGCTTCTGTCAATAAACACACCGGAGTCACCTAGTGCAG	48400 fluorescence intensity (a.u.)
GCAGCGCTCGTCTCTCTCTGTCTCTCCACTCTCTTCTCTCCGGAGTCACCTAGTGCAG	10100 fluorescence intensity (a.u.)
GTCACCGTCTCGTCTCCGTCTCCGCCGCTCGTCGTCGACCCGGAGTCACCTAGTGCAG	12600 fluorescence intensity (a.u.)
TCAGTAGCATTTCCGGGTCCCATCTATATGGACTAATTTTCGGAGTCACCTAGTGCAG	9100 fluorescence intensity (a.u.)
AGGGTTTGTTTGTTTATTTGTTTGTTTGATCGGTGTGGGGCGGAGTCACCTAGTGCAG	13300 fluorescence intensity (a.u.)
CCGCACAATCCGCGCCGCCATCAGTTCGCTCTCGCCACCACGGAGTCACCTAGTGCAG	9020 fluorescence intensity (a.u.)
ATGGATCATGGATGGCTCCCGTTGTCATTGTCGCGTCGTCCGGAGTCACCTAGTGCAG	9810 fluorescence intensity (a.u.)
GCCTTGTCTATTGCCTCAGAAGTTGGTTACCCTGTTGTTGCGGAGTCACCTAGTGCAG	8150 fluorescence intensity (a.u.)
ATATGTCTGACTTGTACTTTTATGTTATTTTTCCTCTAATCGGAGTCACCTAGTGCAG	13900 fluorescence intensity (a.u.)
GCAACGGGGAGGTGGGCGGAGGTGCGGCGCGGCGGCGGGCCGGAGTCACCTAGTGCAG	10300 fluorescence intensity (a.u.)
TTCTTTGTTGGATTGATGATCGCTTTTGTGTGGGAGAGGTCGGAGTCACCTAGTGCAG	9380 fluorescence intensity (a.u.)
CTCCCTTCGTTTCGAAATGTTTGACGCCGTTGACTTTTTACGGAGTCACCTAGTGCAG	22800 fluorescence intensity (a.u.)
CTTGTGGCTTGTGCAATTCTGTTTCATCGAGTTTGTTAACCGGAGTCACCTAGTGCAG	8830 fluorescence intensity (a.u.)
CTGGTTGGTAGGTACTTGCTTGATTAGATTGGGTTTGGTTCGGAGTCACCTAGTGCAG	11500 fluorescence intensity (a.u.)
ATTCTGTTATGAACTATGTAAACCTTCTCATGTATATTCACGGAGTCACCTAGTGCAG	8840 fluorescence intensity (a.u.)
CCTTAATGCTCGAGATATACTAATACTACTCCCTTTGTTTCGGAGTCACCTAGTGCAG	10400 fluorescence intensity (a.u.)
GTGGAATCGTTCGTTCTTGACTTCACCTACCAAGATTTGCCGGAGTCACCTAGTGCAG	8640 fluorescence intensity (a.u.)
GCTTTCTGTGGTGCATTCTATATTTTTTATATATTATTATCGGAGTCACCTAGTGCAG	16400 fluorescence intensity (a.u.)
ATAAAACAAATGATCAAACGTTGAATAAAAAGTCAACGGCCGGAGTCACCTAGTGCAG	11100 fluorescence intensity (a.u.)
CAGGGCCATGTTCGCTGATACATTGTGTTGGATTGCACTGCGGAGTCACCTAGTGCAG	8030 fluorescence intensity (a.u.)

Sequence	binding signal
CGTGGCCCATCTCCAATTCTCCAGTTGCTTCCTTTTCGTTCGGAGTCACCTAGTGCAG	12600 fluorescence intensity (a.u.)
ATTTCTAGTCATGCCCGATAACCACTCCGGCACGACCACGCGGAGTCACCTAGTGCAG	8150 fluorescence intensity (a.u.)
GATTAGGGTTGTTGCCGGGGTTTGTTTGGTGTTGCGGCGGCGGAGTCACCTAGTGCAG	8510 fluorescence intensity (a.u.)
CGGAGTCGGTCAAGCTTAACCACTATTCCTTTCCGGATTGCGGAGTCACCTAGTGCAG	61500 fluorescence intensity (a.u.)
TACCCACACCGATCTGCCGCTGCCCAGTTCCACCTACTTTCGGAGTCACCTAGTGCAG	16800 fluorescence intensity (a.u.)
TGTCTGGTCAACGCACAATTTCGGTCAGTAACTCCCTGGCCGGAGTCACCTAGTGCAG	9770 fluorescence intensity (a.u.)
ACCACGGCAAGCCCCTCGCCGAGTCTCTCATCATCGTCGACGGAGTCACCTAGTGCAG	8830 fluorescence intensity (a.u.)
TTTTCCTTAGTCAAAGTTATATATGTTTGACTAAATTTATCGGAGTCACCTAGTGCAG	18000 fluorescence intensity (a.u.)
TTCGAAATGTTTGACGCCGTTGACTTTTTAGCATATGTTTCGGAGTCACCTAGTGCAG	13200 fluorescence intensity (a.u.)
AATTTCGGAAGGGTTGGTTTAGGCAGTAATATTCTCCATTCGGAGTCACCTAGTGCAG	8280 fluorescence intensity (a.u.)
TTGGGAGGGTTTTTCACGTTAAATCTCGTGTCTTCTGTAACGGAGTCACCTAGTGCAG	29500 fluorescence intensity (a.u.)
GTATGCCATTCGCCCAAGATGCTTTTGCTTCGCATGGACCCGGAGTCACCTAGTGCAG	8540 fluorescence intensity (a.u.)
GTTGCTGGTTTTGTTAGTTTGGTGACCTTGACTTGTAAGACGGAGTCACCTAGTGCAG	8670 fluorescence intensity (a.u.)
GCGCTGTGGTCCCGGCGCCGGCAGTGGTTGCTTCTGCGCGCGGAGTCACCTAGTGCAG	8560 fluorescence intensity (a.u.)
CGTGGGGTTTTCTTGTTTCGGAGGTAGGGAGAGGTTTCGTCGGAGTCACCTAGTGCAG	11900 fluorescence intensity (a.u.)
ATTCATTACACCATGTTTCTTTCTTTCTTTCGAGGACCCTCGGAGTCACCTAGTGCAG	8370 fluorescence intensity (a.u.)
CGTAGAAGATGTTGCTGTTGCCGCCGTTGACGAACTTGGTCGGAGTCACCTAGTGCAG	8810 fluorescence intensity (a.u.)
TCTCTCTCCTTTTGTTGCTTCCATTTCTCGTTCTTGCACGCGGAGTCACCTAGTGCAG	10500 fluorescence intensity (a.u.)
GGGTCGGTTTCTCTCTTGCTGTCTTCTCGATCGATCGATGCGGAGTCACCTAGTGCAG	20200 fluorescence intensity (a.u.)
TATACGACGCCGTTGACTTTTTAAGATACGTTAGACCATTCGGAGTCACCTAGTGCAG	20300 fluorescence intensity (a.u.)
GTGGCGCGAGGGGAGGGAAGGGTAGGGCGGCGCGGCGGCGCGGAGTCACCTAGTGCAG	9730 fluorescence intensity (a.u.)
